Measurements as given in PubChem BioAssay AID504848 (National Center for Advancing Translational Sciences (NCATS), 2011).
About 1,400 (61%) of roughly 2,300 compounds were called active. Roughly 29% stayed inconclusive and do not appear here. So high a share suggests a set chosen from earlier hits. The list shows a part of the results. Unmarked numbers belong to inactive results. Calls come from the whole dose curve; as a rule, active = well fitted inhibition curve with a large enough effect; inconclusive = small, poorly fitted or top-dose-only effect, or effect the other way; inactive = no such curve, though single readings can be large or run the other way.

assay: Confirmation screen for delayed death inhibitors of the malarial parasite plastid, 96 hour incubation; note: nearly all actives have a fitted effect of over 60% in size; details: P. falciparum luciferase growth in erythrocytes; series mostly up to 28.7 µM; activity change, negative = inhibition: at the top concentration
Outline: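 Erythrocytes infected with luciferase-expressing P. falciparum (2% hematocrit, 0.1% parasitemia final) in RPMI 1640 with 0.5% Albumax, exposed to compounds 96 h at 37 C, 5% CO2. Growth inhibition read as decreased luciferase luminescence.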
% is set by controls: 0 for no effect and ±100 for the full control effect; potency is the fitted concentration of half-maximal effect.

SMILES | activity change, negative = inhibition [%] | Potency
Cn1c(CCN2CCCCC2)nc2cc([N+](=O)[O-])ccc21 | -17.4 | –
O=C(NC1CCCCC1)N1CCN(c2ccc([N+](=O)[O-])cc2)CC1 | – | 12.6 µM (active)
CC(C)n1nc(C(=O)Nc2cccc(S(=O)(=O)NCc3ccco3)c2)c2ccccc2c1=O | – | 7.94 µM (active)
O=C(NC1CCCCC1)C1CCN(c2nnnn2-c2ccccc2)CC1 | – | 14.1 µM (active)
CCC(=O)N1c2ccccc2NC2=C(C(=O)CC(c3ccco3)C2)C1c1ccco1 (centres undefined) | – | 10 µM (active)
COc1ccc(N(CC(=O)NCCSCc2ccc(C)cc2)S(=O)(=O)c2ccccc2)cc1 | – | 12.6 µM (active)
Nc1nc(SCC(=O)NCC2CCCO2)[nH]c(=O)c1NC(=O)c1ccc(F)c(F)c1 (centres undefined) | – | 7.94 µM (active)
Cc1cccc(C(=O)Nc2ccccc2SCC2CSc3nc4ccccc4c(=O)n32)c1 (centres undefined) | – | 3.98 µM (active)
O=C(CCl)NCCN1C(=O)S/C(=C\c2cccnc2)C1=O | – | 5.01 µM (active)
COc1ccc(CCC(C)N2CCC(Oc3ccc(C(=O)N4CCCC4)cc3)CC2)cc1 (centres undefined) | – | 10 µM (active)
Cc1oc(-c2ccccc2Cl)nc1Cn1cccc1C1=NC(c2ccccc2)CO1 (centres undefined) | – | 12.6 µM (active)
CCC(=O)NC(=S)Nc1ccc(NC(=O)c2ccc(C)c([N+](=O)[O-])c2)cc1 | – | 10 µM (active)
CCCCNC(=O)c1onc(CSc2ccc(Cl)cc2)c1C(=O)O | -5.24 | –
C#CCn1c(S(=O)(=O)Cc2ccc(C)cc2)nc(-c2ccccc2)c1-c1ccccc1 | – | 12.6 µM (active)
O=C(COc1ccccc1)NNc1c2ccccc2nc2ccccc12 | – | 5.01 µM (active)
COc1ccc(NC(=O)NC2CCCCCCC2)c(OC)c1 | – | 11.2 µM (active)
Clc1ccc(-c2c[n+](Cc3ccc(Cl)cc3Cl)c3n2CCCCC3)cc1 | – | 0.0794 µM (active)
Cc1ccc(S(=O)(=O)C2(C(=O)N3CCCCCC3)CC2)cc1 | -5.14 | –
O=C(c1ccc(Br)o1)N1CCN(c2ccc3nnc(-c4ccccc4)n3n2)CC1 | – | 7.94 µM (active)
O=C(c1ccc(Cl)cc1)C(CN1CCCCC1)c1ccccc1 (centres undefined) | – | 12.6 µM (active)
O=C(NCc1cccnc1)c1ccc(Cl)c(S(=O)(=O)N2CCOCC2)c1 | – | 11.2 µM (active)
CCCc1c(CC)c(=N)c2ccccc2n1C | – | 0.0316 µM (active)
Clc1cccc(Cl)c1C[n+]1ccc2ccccc2c1 | – | 1.26 µM (active)
Cc1cc(-c2ccc(C(C)C)c(S(=O)(=O)NCc3ccco3)c2)on1 | – | 14.1 µM (active)

SMILES | activity change, negative = inhibition [%] | Potency
COc1ccc(NC(=O)C#Cc2ccccc2)cc1 | – | 7.94 µM (active)
NNc1nc(-c2ccccc2Cl)c2cc(Br)ccc2n1 | – | 11.2 µM (active)
Cc1cc(OCC(=O)N[C@@H](CSCc2ccccc2)C(=O)O)c2c(C)c(C)c(=O)oc2c1 | – | 14.1 µM (active)
CCOC(=O)C1CCCN(Cc2ccc(OCc3ccccc3)c(OC)c2)C1 (centres undefined) | – | 10 µM (active)
CSc1nc(C)c(C(=O)C[n+]2ccc(C)cc2)cc1C#N | – | 14.1 µM (active)
COc1ccc(C)cc1-n1c(SCC(=O)Nc2cc(C)on2)nc2sc(C)c(C)c2c1=O | – | 2 µM (active)
O=C(N[C@@H](Cc1ccccc1)C(=O)CCl)OCc1ccccc1 | -4.29 | –
Cn1nnnc1Sc1ncnc2scc(-c3ccc[nH]3)c12 | – | 11.2 µM (active)
O=c1oc2ccccc2c(O)c1CN1CCCCC1 | 0.904 | –
Brc1ccc2[nH]c3c(c2c1)CCC3 | 5.44 | –
Cc1c(C(c2ccc(Br)cc2)c2c(C)n(C)n(-c3ccccc3)c2=O)c(=O)n(-c2ccccc2)n1C | – | 11.2 µM (active)
O=C(c1cc(COc2ccc(F)cc2Cl)on1)N1CCN(C2CCCCC2)C(=O)C1 | – | 11.2 µM (active)
COc1ccc(C(=O)/C=C/C(=O)N(CC(=O)NC2CCCCC2)CC2CCCO2)c(O)c1 (centres undefined) | – | 12.6 µM (active)
Cc1ccc(S(=O)(=O)N(Cc2ccccc2)c2ccccc2C(=O)Nc2ccccc2C(=O)NCc2ccco2)cc1 | – | 2.24 µM (active)
COc1ccccc1/C=C/C(=O)/C=C/c1ccccc1O | – | 1 µM (active)
CCN(CC)S(=O)(=O)c1cccc(NC(=O)c2cc(-c3cccs3)nn2-c2ccccc2)c1 | – | 12.6 µM (active)
O=C(Nc1ccc(S(=O)(=O)N2CCOCC2)cc1)c1ccc([N+](=O)[O-])o1 | – | 3.55 µM (active)
O=C(COC(=O)C1C2CC3OC(=O)C1C3C2)Nc1ccccc1 (centres undefined) | -15.9 | –
C/C(=N\NC(=O)c1ccc(Cl)c(Cl)c1)c1ccc(Br)s1 | – | 2 µM (active)
COc1ccc(/C=C/C(=O)c2ccc(C(=O)/C=C/c3ccc(OC)c(OC)c3)cc2)cc1OC | -104 | –
CCC(C)(C)NC(=O)C(c1cccc(OC)c1OC)N(CC(C)C)C(=O)CCC(=O)Nc1cc(C)on1 (centres undefined) | – | 7.94 µM (active)
CN1c2ccccc2-c2nc3ccccc3n2C1c1cccs1 (centres undefined) | – | 4.47 µM (active)
O=S(=O)(Nc1ccc(O)c(Sc2nc3ccccc3s2)c1)c1cccc2ccccc12 | – | 12.6 µM (active)
CC1(C)CC(=O)C2=C(C1)OC1=C(C(=O)CC(C)(C)C1)C2c1ccc(O)cc1O | – | 7.08 µM (active)

SMILES | activity change, negative = inhibition [%] | Potency
CN(C)c1ccc(CN(C(=O)c2ccccc2Br)C2CCS(=O)(=O)C2)cc1 (centres undefined) | – | 14.1 µM (active)
CC1(C)N=C(N)N=C(N)N1c1ccc(OCCCOc2ccccc2)c(Cl)c1 | – | 11.2 µM (active)
O=C1/C(=C/c2ccc(Cl)cc2)SC(=S)N1CCC(=O)N1CCCCC1CCO (centres undefined) | – | 12.6 µM (active)
CC(=O)OC[C@H]1O[C@@H](n2ncc(=O)[nH]c2=O)[C@H](OC(C)=O)[C@@H]1OC(C)=O | -11.2 | –
CCCCNc1nc2sc3c(c2c(=O)n1-c1cccc(Cl)c1)CCN(C)C3 | – | 1.26 µM (active)
Cc1ccc(C(=O)NCCn2ccc3ccccc32)cc1[N+](=O)[O-] | -13.4 | –
COc1ccc(C)cc1NC(=O)C1CCN(S(=O)(=O)c2ccc3c(c2)NC(=O)CO3)CC1 | – | 7.94 µM (active)
COc1cc(C2Oc3ccccc3C=C2[N+](=O)[O-])cc(OC)c1OC (centres undefined) | – | 12.6 µM (active)
O=C(CSc1nc2ccccc2n1-c1ccccc1)Nc1ncc(Cl)cc1Cl | – | 10 µM (active)
COc1ccccc1Nc1nnc(SCC(=O)Nc2nc(-c3ccc(F)cc3)cs2)s1 | – | 10 µM (active)
CCOc1ccc(CCNC(=O)CCCn2nc(C)c3c(C)n(-c4ccccc4)nc3c2=O)cc1 | – | 11.2 µM (active)
Cc1[nH]c(=O)[nH]c(=O)c1S(=O)(=O)N1CCCC(C(=O)N2CCN(c3cccc(C(F)(F)F)c3)CC2)C1 (centres undefined) | – | 8.91 µM (active)
O=C(NC1CCN(Cc2ccccc2)CC1)C1CCN(c2nnc(-n3cccc3)s2)CC1 | – | 5.01 µM (active)
O=C(CCl)Nc1cn(-c2ccccc2)nc1-c1ccccc1 | – | 11.2 µM (active)
COc1cc2c(cc1OC)[C@@H](NC(=O)C(C)C)[C@H](OCc1ccccc1)C2 | -82.6 | –
O=C(COc1ccccc1)Nc1nnc(-c2ccc(F)cc2)o1 | 6.86 | –
Cc1c(Cl)ccc2c(C(=O)O)cc(-c3ccccc3)nc12 | 8.29 | –
C/C=C(\C)C(=O)NCCN1C2=NC[C@H](C(C)C)N2C[C@H]1Cc1ccc(O)cc1 | – | 5.62 µM (active)
COC(=O)c1ccc(C2N=C(c3cccs3)CC(c3ccccc3O)N2)cc1 (centres undefined) | – | 5.62 µM (active)
Fc1cc2nc(-c3ccncc3)[nH]c2cc1F | – | 3.16 µM (active)
O=C(O)c1ccc(C=C(c2nc3ccccc3s2)c2nc3ccccc3s2)cc1 | – | 15.8 µM (active)
COC(=O)c1ccc(COc2ccc(-c3nnn(CC(N)=O)n3)cc2)cc1 | – | 1.58 µM (active)
c1csc(CNc2ncnc3nc[nH]c23)c1 | – | 15.8 µM (active)
CN(Cc1c(C(=O)N/N=C/c2cccc(O)c2)nnn1-c1nonc1N)c1ccccc1 | -21.5 | –

SMILES | activity change, negative = inhibition [%] | Potency
O=C(COc1ccccc1)N1c2ccccc2Sc2ccccc21 | – | 11.2 µM (active)
Cc1c(OCC(=O)NCc2cccnc2)ccc2c3c(c(=O)oc12)CCCC3 | – | 12.6 µM (active)
C=CCNC(=O)c1oc2ccc(S(=O)(=O)N3CCCCC3)cc2c1C | – | 11.2 µM (active)
Cc1cc(C)cc(NC(=O)c2cc(S(=O)(=O)NCc3ccco3)ccc2F)c1 | -53.2 | –
COC(=O)/C(=C\c1cc(OC)c(OC)c(OC)c1)c1nc2ccccc2[nH]1 | – | 11.2 µM (active)
COc1ccc(C)cc1NC(=O)C(Sc1nnc(Nc2cc(C)ccc2OC)s1)c1ccccc1 (centres undefined) | – | 14.1 µM (active)
C=CCNC(=O)c1onc(CSc2ccc(Cl)cc2)c1C(=O)O | -15.9 | –
CCCCN(C)CCCNC(=O)c1cc(=O)[nH]c2ccc(S(=O)(=O)N3CCCCC3C)cc12 (centres undefined) | – | 1.12 µM (active)
COc1ccc(-c2nc3c(c(=O)c4ccccc4n3C)c(=O)n2Cc2ccccc2)cc1 | – | 7.08 µM (active)
CCOc1ccc(-n2c(N)c(-c3nc4ccccc4n3C)c3nc4ccccc4nc32)cc1 | – | 3.98 µM (active)
CO[C@H](C(=O)[C@@H](O)[C@@H](C)O)C1Cc2cc3cc(O[C@H]4C[C@@H](O[C@H]5C[C@@H](O)[C@H](O)[C@@H](C)O5)[C@@H](O)[C@@H](C)O4)c(C)c(O)c3c(O)c2C(=O)[C@H]1O[C@H]1C[C@@H](O[C@H]2C[C@@H](O[C@H]3C[C@](C)(O)[C@H](O)[C@@H](C)O3)[C@H](O)[C@@H](C)O2)[C@H](O)[C@@H](C)O1 (some centres undefined) | – | 0.562 µM (active)
Nc1nonc1-n1nnc(C(=O)N/N=C/c2cccc(Cl)c2)c1-c1ccc2c(c1)OCO2 | – | 0.0708 µM (active)
CC(C)C1N=C(c2ccc3c(c2)OCO3)CC(c2ccccc2O)N1 (centres undefined) | – | 14.1 µM (active)
c1ccn2cc(C34CC5CC(CC(C5)C3)C4)nc2c1 | – | 12.6 µM (active)
O=C(/C=C/Sc1ccccc1)c1ccccc1 | – | 11.2 µM (active)
CCOC(=O)N1CCN(CC(=O)c2ccc(O)cc2O)CC1 | – | 17.8 µM (active)
CN(C)c1cc[n+](CC(=O)Nc2ccc(OC(F)F)cc2)cc1 | – | 1.58 µM (active)
Cc1ccc2[nH]c3c(c2c1)CCCC3NC(=O)CCl (centres undefined) | – | 4.47 µM (active)
COCCN1CCCC(CNCc2cn(C)nc2-c2ccc(Oc3ccccc3)cc2)C1 (centres undefined) | – | 7.08 µM (active)
CCC(=O)N1CCc2cc(S(=O)(=O)N3CCCCCC3)ccc21 | – | 12.6 µM (active)
C=CCNC(=O)c1cnc2n(c1=O)CCS2 | -11.2 | –
COc1ccccc1-n1c(=S)[nH]c2c(sc(=S)n2-c2ccc(C)cc2C)c1=O | – | 3.16 µM (active)
